The record followed here is PubChem BioAssay (NCI).

What all share (assay): NCI-60 one-dose screen, 48 h (100 = growth as untreated, 0 = no growth, -100 = all killed)
What all share (settings): 10 µM unless noted

For assay [1], the system named is SN12C renal.
The subject of assay [2] is UO-31 renal.
Assay [3] concerns TK-10 renal.
Assay [4] concerns ACHN renal.
The test system of assay [5] is CAKI-1 renal.
Assay [6] relates to A498 renal.
Assay [7] concerns CCRF-CEM leukemia.
In assay [8] the test system is MOLT-4 leukemia.
For assay [9], the system named is SR leukemia.

The panel holds about 83,000 compounds, 20% with a hit somewhere; the sample as a whole holds those more often.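 The endpoint reported here, percent growth, reads 100 for growth as untreated, 0 for no net growth and -100 for all cells dead.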 Values without a mark were called inactive. Calls of active or inactive are those of the source. How the source made its calls: active means growth percent below 10; inactive means the rest.

`CC(=Nc1ccccc1)C1=C(O)C(Cc2ccc(F)cc2)NC1=O` (stereo not drawn): the growth in assay [1] is 49.1%; in assay [2] it was 44.3%; in assay [3], 41.9%; in [4], 50.9%; in [5] it was 33.6%; in [6] it was 19.3%. In addition, the growth in assay [7] was 10.7%; in [8], 14.5%; in [9], 6.59% (active).
In the case of `O=C(Nc1ccc(-c2nc3cc4ccccc4cc3[nH]2)cc1)c1cccc(Br)c1`, the growth was 44.6% in assay [1]; 13.1% in [2]; 51.8% in assay [3]; 35.1% in assay [4]; 18.2% in assay [5]; 68.5% in assay [6]. Also, the growth in assay [7] is 77%; in assay [8] it was 85.4%; in [9], 76.4%.
As to `Nc1nonc1-n1nncc1-c1cccnc1`, the growth in [1] was 117%; in [2] it was 92.9%; in assay [3] it was 107%; in assay [4] it was 105%; in [5], 95.1%; in assay [6] it was 81.9%. For the same molecule, the growth in [7] is 106%; in [8], 91.4%; in assay [9], 103%.
Consider `CCn1c(-c2nonc2Nc2ccc(OC)cc2)nc2ccccc21`, for which the growth in assay [1] is 109%; in assay [2], 90.1%; in assay [3] it was 101%; in assay [4] it was 108%; in [5], 102%; in [6] it was 78.8%. The results for the growth in assay [7], in [8] and in [9] were 105%, 116% and 110%, respectively.
Regarding `Brc1ccc(Nc2nc3ccccc3nc2Nc2ccc(Br)cc2)cc1`, the growth in assay [1] is -9.63% (active); in assay [2], -25.7% (active); in assay [3] it was -55.4% (active); in assay [4] it was 4.91% (active); in assay [5] it was -16.3% (active); in assay [6], -18.1% (active). Moreover, the growth in assay [7] was -15% (active); in assay [8] it was -21.4% (active); in [9], -23.5% (active).
For `COc1ccc(OC)c(N(CCN2C(=O)c3ccccc3C2=O)C(=O)CCl)c1`, the growth in assay [1] was 90.5%; in [2] it was -92.1% (active); in assay [3] it was 110%; in assay [4], 78.8%; in assay [5], 29.9%; in [6], 72.4%. Also, the growth is -57.4% (active) in assay [7], 54.6% in [8] and -48.6% (active) in [9].
Regarding `Cc1ccc(S(=O)(=O)c2c(COC(=O)c3cccc(C)c3)c(-c3ccccc3)nn2C)cc1`, the growth in [1] is 89.1%; in [2] it was 103%; in assay [3], 113%; in assay [4], 91%; in [5], 107%; in assay [6] it was 123%. Besides, the growth is -7.63% (active) in assay [7], -11.2% (active) in assay [8] and 1.41% (active) in [9].
Take `CN(C)CCNc1cc(-c2ccccc2)nc2ccccc12`: the growth in assay [1] was -88.5% (active); in [2], -94.2% (active); in [3] it was -68% (active); in assay [4] it was -27.5% (active); in assay [5] it was -36.1% (active); in assay [6], 52.4%. Moreover, the growth was -9.11% (active) in assay [7], 0.855% (active) in assay [8] and -23.1% (active) in assay [9].
`O=C(Nc1ccc(-c2nc3ccc(NC(=O)c4ccc(Cl)cc4)cc3[nH]2)cc1)c1ccc(Cl)cc1`: the growth in [1] is 24.5%; in assay [2] it was -5.85% (active); in [3], -27.9% (active); in [4], 9.32% (active); in assay [5], 27.2%; in assay [6] it was 58.7%. Moreover, the growth in [7] was 1.27% (active); in assay [8] it was 3.96% (active); in assay [9], -24.9% (active).
Regarding `O=C(Nc1ccc(F)c(Cl)c1)Nc1ccc(Cl)c(Cl)c1`, the growth in assay [1] was 75.8%; in assay [2], 79.2%; in assay [3], 101%; in assay [4] it was 96%; in [5], 76.1%; in [6], 69.6%. The growth in [7] is 64.8%; in assay [8] it was 43.9%; in assay [9] it was 10.2%.
As to `O=C(CSc1ncccc1C(=O)O)Nc1ccc(Oc2ccccc2)cc1`, the growth is 102% in assay [1]; 78.1% in [2]; 105% in assay [3]; 107% in assay [4]; 95.8% in [5]; 96.7% in assay [6]. The values for the growth in assay [7], in assay [8] and in assay [9] were 99.6%, 84.6% and 78.2%, respectively.
Regarding `CCCCc1c(CCC)c(=N)c2ccccc2n1C`, the growth is 79.7% in assay [1]; 65.6% in [2]; 84.3% in assay [3]; 78.4% in [4]; 81% in [5]; 75.9% in assay [6]. The growth in assay [7] is 49.8%; in assay [8], 60.6%; in assay [9], 6.82% (active).
For `O=C1OC(c2ccccc2)(c2ccccc2)c2ccsc21`, the growth in assay [1] was 98.8%; in assay [2], 88.6%; in assay [3] it was 101%; in assay [4] it was 97.9%; in assay [5], 101%; in assay [6], 96.6%. Moreover, the values for the growth in assay [7], in [8] and in assay [9] were 89.2%, 76% and 84.5%, respectively.
As to `Cc1[nH]c2ccccc2c(=O)c1CC=C(Cl)Cl`, the growth in [1] is 48.2%; in [2], 20.4%; in assay [3], 43.4%; in assay [4], 26.8%; in assay [5] it was 45.8%; in assay [6], 96.9%. Besides, the growth in assay [7] was 21.5%; in assay [8], 19.3%; in assay [9] it was -8.18% (active).
In the case of `CCOc1ccc2nc(C)cc(Nc3ccc(Br)cc3)c2c1`, the growth is 98.5% in [1]; 92.1% in assay [2]; 119% in assay [3]; 99.6% in assay [4]; 97% in [5]; 79.1% in [6]. Further, the growth in [7] was 90.3%; in assay [8], 88.6%; in [9] it was 86.4%.
For the molecule `OC(CNC1CCCCC1)Cn1c2ccc(I)cc2c2cc(I)ccc21` (stereo not drawn), the growth was 70.1% in [1]; 47.7% in assay [2]; 94.6% in assay [3]; 75.4% in [4]; 63.9% in [5]; 87.8% in [6]. Moreover, the growth in assay [7] is 78.1%; in assay [8], 68.2%; in assay [9], 68.1%.
Turning to `COc1ccc(Nc2cc(C)nc(NCc3ccccc3)n2)cc1`, the growth in assay [1] was 38.2%; in assay [2], 42%; in assay [3], 37.9%; in assay [4], 36.3%; in assay [5], 30.8%; in [6], 81%. Further, the results for the growth in assay [7], in assay [8] and in [9] were -3.8% (active), 3.02% (active) and 0.982% (active), respectively.
Consider `Oc1c(CN2CCN(c3ccccc3F)CC2)cc(Br)c2cccnc12`, for which the growth in [1] was 8.15% (active); in [2] it was -69.6% (active); in assay [3], -84.1% (active); in [4], -30.4% (active); in assay [5], -17.3% (active); in assay [6], 88.1%. For the same molecule, the growth was 1.46% (active) in assay [7], 5.58% (active) in [8] and -6.68% (active) in [9].
For the molecule `Cc1ccc(C)c(-c2csc(Nc3ccc(C)c(C)c3)n2)c1`, the growth is 66.3% in assay [1]; 40.3% in assay [2]; 51.6% in assay [3]; 58.9% in [4]; 78.2% in [5]; 65.7% in assay [6]. The growth in [7] was 6.99% (active); in assay [8] it was 24.9%; in [9], -6.45% (active).
For `CCCCC(O)(c1ccc(Cl)cc1)C(CN1CCOCC1)c1ccc(Cl)cc1` (stereo not drawn), the growth is 9.55% (active) in assay [1]; 16.1% in assay [2]; 52.9% in [3]; 33.2% in assay [4]; 26.5% in assay [5]; 36% in assay [6]. Also, the growth in [7] is 22.3%; in [8], 6.34% (active); in assay [9], 5.35% (active).
Consider `FC(F)(F)c1cccc(Nc2nc3ccccc3nc2Nc2cccc(C(F)(F)F)c2)c1`, for which the growth in assay [1] was 32.3%; in assay [2], -74.7% (active); in [3] it was -50.1% (active); in [4], -21.5% (active); in [5], -1.66% (active); in assay [6] it was 54%. Moreover, the growth in [7] was -2.8% (active); in [8], -11.2% (active); in [9], -29.4% (active).
On to `O=C(Nc1ccc(C23CC4CC(CC(c5ccccc5)(C4)C2)C3)cc1)c1cccs1`, for which the growth was 66.7% in assay [1]; 66.5% in [2]; 76.9% in assay [3]; 76.9% in assay [4]; 77.6% in [5]; 65.4% in assay [6]. Further, the growth in [7] was 56.8%; in assay [8] it was 57.7%; in [9], 38.7%.
In the case of `N#C/C(=C1\SC(=O)CN1c1ccccc1)c1nc2ccccc2s1`, the growth in assay [1] was 91%; in assay [2] it was 53.2%; in [4] it was 93.6%; in assay [5] it was 89.9%; in assay [6] it was 82.4%; in [7], 84.4%. The growth in assay [8] was 84.2%; in assay [9], 76.4%.
For `COc1ccc(CCN2CCC(CN(C)Cc3cnn(-c4ccccc4)c3)CC2)cc1`, the growth is 23.7% in assay [1]; 12.7% in assay [2]; 45.5% in [3]; 15.7% in [5]; 42.9% in assay [6]; 0.563% (active) in assay [7]. The figures for the growth in [8] and in [9] were 3.15% (active) and 5.6% (active), respectively.
In the case of `COCCN(C(=O)Cc1cccs1)C(C(=O)NCc1ccc(OC)cc1)c1ccc(C(C)C)cc1` (stereo not drawn), the growth was 89.9% in assay [1]; 82.5% in assay [2]; 115% in assay [3]; 84.6% in assay [5]; 77.1% in assay [6]; 93.9% in assay [7]. In addition, the values for the growth in assay [8] and in [9] were 80.3% and 74.3%, respectively.
In the case of `COc1ccc(C(O)(CCC(C)C)C(CN2CCOCC2)c2ccc(Cl)cc2)cc1` (stereo not drawn), the growth in [1] is 70.6%; in [2] it was 62.8%; in assay [3] it was 86%; in assay [4] it was 57.4%; in [6], 110%; in assay [7], 34.2%. Moreover, the growth in [8] was 34.2%; in assay [9] it was 10.7%.
Take `O=C(N/N=C/c1ccccc1O)C(=O)Nc1ccc(F)cc1`: the growth was 44.5% in assay [1]; 19.3% in assay [2]; 22.7% in [5]; 92.4% in assay [6]; 23% in assay [7]; 21.3% in [8]. Moreover, in assay [9], the growth was 23.3%.
Regarding `O=C(NCCCN1CCC(N2CCCCC2)CC1)C1=Cc2cc(Br)ccc2OC1`, the growth in assay [1] is 57.7%; in [2], 21.8%; in assay [3] it was 60%; in [5], 54.5%; in assay [6], 52.7%; in assay [7], 27.4%. In addition, the growth in assay [8] is 11.9%.
Turning to `COc1cc(C(C)n2cc(-c3ccccc3)nn2)ccc1OC1CCCC1` (stereo not drawn), the growth is 75.2% in assay [1]; 50.9% in [2]; 53.4% in assay [4]; 49.6% in [5]; 55.6% in [6]; 53.5% in assay [7]. The growth in assay [8] was 48.6%.
For the molecule `COc1ccc(/C=C2\SC(=Nc3ccccc3)NC2=O)cc1`, the growth in [1] is -39.9% (active); in assay [2] it was -98.3% (active); in assay [6] it was -92.5% (active); in assay [7], -53.6% (active); in assay [8] it was -59% (active); in [9], -33% (active).
In the case of `Cc1sc2ncnc(Sc3nc4ccccc4[nH]3)c2c1C`, the growth in assay [1] is 25%; in assay [2] it was -86.2% (active); in assay [4] it was -82.7% (active); in assay [5], -68.6% (active); in [6] it was 24.5%; in assay [7] it was -53.2% (active). For the same molecule, the growth in assay [8] is -48.4% (active); in assay [9], -17.3% (active).
As to `CCCCCCc1cc2cc(-c3nc4ccccc4[nH]3)c(=Nc3ccccc3C)oc2cc1O`, the growth in assay [1] was 45.8%; in [2], 20.3%; in assay [3] it was 46.8%; in assay [4], 51%; in [6], 79.7%; in assay [7], 25.3%. Moreover, the values for the growth in assay [8] and in [9] were 21% and -14.5% (active), respectively.
